Source: PubChem BioAssay AID435003 (Sanford-Burnham Center for Chemical Genomics, 2010)
The campaign covered roughly 330,000 compounds. About 1,700 (0.52%) were called active. The list comes from a sample in which actives are over-represented; it also holds similar structures and randomly drawn compounds. Unmarked numbers belong to inactive results. Rule as the data show it: active = inhibition above about 50%; inactive = the rest.

Assay: lowers stimulated NF-kB reporter luminescence – cell-based, uHTS, TCR NF-kB activation inhibitor project, primary screen (AID 435003)
Conditions: Jurkat, PMA/ionomycin-induced NF-kB luciferase reporter, at 4 µM, stronger effect = higher value

SMILES | inhibition
CN(Cc1ccccc1)C(=O)CCNC(=O)Cn1cnc2ccccc2c1=O | -2.32%
COc1ccc(N(CC(=O)Nc2cc(OC)cc(OC)c2)S(=O)(=O)c2c(C)n[nH]c2C)cc1 | -11.8%
Cc1cc(C(=O)N/N=C/c2ccccn2)c2ccccc2n1 | 3.68%
CN(NC(=O)c1ccccc1F)c1nc(C(F)(F)F)nc2ccccc12 | 35.5%
COc1ccc(S(=O)(=O)N(C)C[C@H]2Oc3ccc(NS(=O)(=O)c4cccs4)cc3CC(=O)N([C@H](C)CO)C[C@H]2C)cc1 | 16%
Cc1cccc(NS(=O)(=O)c2ccc(-c3cnc(C4CC4)o3)cc2)c1 | 54.1% (active)
COC(=O)c1ccccc1NC(=O)CN(Cc1ccccc1)S(C)(=O)=O | 0.443%
CCN(CC(=O)Nc1ccc(OC)cc1)C(=O)CSCc1ccc(C)cc1 | -16.5%
COc1ccc(-c2cc(C(F)(F)F)n3nc(C(=O)N4CCOCC4)c(Cl)c3n2)cc1 | -15.4%
C=CCn1c(SCc2c(C)noc2C)nc2sc3c(c2c1=O)CCC(C)C3 (centres undefined) | 69.9% (active)
COC(=O)c1sccc1NC(=S)Nc1ccc(C)cc1 | -16.1%
CCN1/C(=C\c2ccc3ccccc3[n+]2CC)Sc2cc(C)ccc21 | 90.1% (active)
CC(=O)NC(=S)Nc1ccc(NC(=S)NC(=O)c2ccc([N+](=O)[O-])cc2)cc1 | 14.2%
CSc1nc(N(C)NC(=O)c2cccc(C)c2)c2ccccc2n1 | 57.7% (active)
Cc1cc(=O)[nH]c(Nc2cccc(Br)c2)n1 | 12.3%
CSc1n[nH]c(=S)n1N | 8.75%
COc1ccccc1NC1=NC(c2ccc(Cl)cc2)N=C(N)N1 (centres undefined) | 60.9% (active)
O=C(CN1C(=O)c2ccccc2S1(=O)=O)N1CCc2ccccc21 | 72.7% (active)
COc1cccc(Oc2ccc(N)cc2)c1 | 0.758%
Cc1ccc(O)c(NC(=O)COc2cc(C)ccc2C)c1 | 61.3% (active)
O=C(N/N=C/c1cccc(O)c1)c1cc2c(ccc3ccccc32)o1 | 7.99%
Cc1cc(-c2ccc(C)c(S(=O)(=O)NCCCN(Cc3ccccc3)C(C)C)c2)on1 | 9.13%

SMILES | inhibition
CCN(CC)c1ccc(/C=N/NC(=O)c2cnccn2)c(O)c1 | 59.3% (active)
O=C(Nc1ccc(Br)cc1F)C1CC(=O)N(C2CCCCC2)C1 (centres undefined) | -3.7%
Cn1nccc1C(=O)NC1CCCc2c1cnn2-c1ccc(F)cc1F (centres undefined) | 71% (active)
CC(C)(C)c1ccc(OC2=CS(=O)(=O)c3ccccc32)cc1 | -29.9%
O=C(c1ccc(Cl)s1)N(Cc1nnc(-c2ccccc2Cl)o1)C1CC1 | -18.3%
CC1CCN(c2ccc(C(=O)NCc3ccc4c(c3)OCO4)cc2[N+](=O)[O-])CC1 | -1.58%
C/C(=N\NC(=O)c1ccoc1C)c1ccccc1O | -29.9%
COc1ccc(NC(=O)C/C(C)=N/NC(=O)c2cnccn2)cc1Cl | -12.8%
CC(=O)N1CSCC1C(=O)O (centres undefined) | -5.84%
NC1=NC2(CCCCC2)N(c2ccc(F)cc2F)C(N)=N1 | 2.27%
COc1ccc(C2=NN(c3nc4ccccc4s3)C(=O)C2)cc1 | -52%
O=C(O)c1cc([N+](=O)[O-])c(Nc2cccc3ccccc23)c([N+](=O)[O-])c1 | -10.8%
O=C(/C=C/c1ccc([N+](=O)[O-])o1)NNC(=O)c1ccc(F)cc1 | 75.6% (active)
COc1ccc(C(=O)CCC(=O)Nc2ccc(Cl)cc2)cc1 | 10.1%
CC(C)n1c(-c2ccncc2)n[nH]c1=S | 11.1%
CC(C)CC[n+]1ccn(C2=C([O-])c3ccccc3C(=O)/C2=N\S(=O)(=O)c2ccccc2)c1 | 6.27%
O=C(CSc1ncnc2c1oc1ccccc12)NC1CCCC1 | -16.7%
COc1cc(OC)nc(N/N=C(\c2ccccc2)c2ccncc2)n1 | -5.67%
COC(=O)c1ccc(C2CC(=O)Nc3cc(OC)c(OC)cc32)cc1 (centres undefined) | 8.26%
CCSC1=C(C#N)C(=O)n2c1cc1c2CCCC1 | 3.71%
Cn1c2c(c(=O)n(C)c1=O)C(c1ccc(O)cc1)Nc1ccccc1O2 (centres undefined) | 3.73%
CSc1nc2ccc(NC(=O)c3c(F)cccc3F)cc2s1 | -93.5%
